Test systems include K-562 leukemia; MALME-3M melanoma; MDA-MB-231 breast; RXF 393 renal; SF-268 CNS; SF-295 CNS; SF-539 CNS; UACC-257 melanoma; M14 melanoma; HCT-15 colon; HT29 colon; SNB-75 CNS; SNB-19 CNS; U251 CNS; PC-3 prostate; SK-MEL-5 melanoma; UACC-62 melanoma; LOX IMVI melanoma; SK-MEL-28 melanoma; SK-MEL-2 melanoma.
Holding throughout (test): NCI-60 one-dose screen, 48 h (100 = growth as untreated, 0 = no growth, -100 = all killed)
What all share (conditions): 10 µM

This is part of a sample that, as a whole, favours compounds with a hit. Of some 83,000 tested, about 20% had one in any assay.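 Results are percent growth after 48 hours of single-concentration exposure. 100 means growth as in untreated cells, lower positive values show inhibition; negative values down to -100 show cell death.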 Values without a mark were called inactive. Calls of active or inactive are those of the source. How the source made its calls: active means growth percent below 10; inactive means the rest.

On to `O=C1C(c2ccccc2)C2C=CC(C2)N1O` (centres undefined), for which the growth in the experiment on K-562 leukemia was 96.9%; with MALME-3M melanoma, 109%; in the experiment with MDA-MB-231 breast, 102%; in the experiment with RXF 393 renal it was 104%; in the experiment on SF-268 CNS, 107%; in the experiment on SF-295 CNS, 122%. Besides, the growth in the experiment on SF-539 CNS is 113%; in the experiment with UACC-257 melanoma it was 105%; with M14 melanoma, 111%; with HCT-15 colon, 106%; in the experiment on HT29 colon it was 97.9%; in the experiment with SNB-75 CNS, 107%. In addition, the growth was 106% in the experiment with SNB-19 CNS; 109% in the experiment with U251 CNS; 98.2% in the experiment on PC-3 prostate; 106% with SK-MEL-5 melanoma; 101% in the experiment on UACC-62 melanoma; 99.6% with LOX IMVI melanoma. The growth in the experiment with SK-MEL-28 melanoma was 118%; in the experiment on SK-MEL-2 melanoma, 103%.
Take `CCOC1(OCC)OC(c2ccccc2)=C(C#N)C(/C=C\c2ccccc2)C1(OCC)OCC` (centres undefined): the growth was 73.3% with K-562 leukemia; 73.7% in the experiment with MALME-3M melanoma; 85.1% in the experiment on MDA-MB-231 breast; 60.1% in the experiment on RXF 393 renal; 79.8% in the experiment on SF-268 CNS; 94.1% in the experiment with SF-295 CNS. The growth was 100% in the experiment on SF-539 CNS; 81% in the experiment with UACC-257 melanoma; 78% with M14 melanoma; 81.7% in the experiment on HCT-15 colon; 69.6% in the experiment on HT29 colon; 86.6% in the experiment with SNB-75 CNS. The growth was 89.8% with SNB-19 CNS; 77.4% with U251 CNS; 54.9% with PC-3 prostate; 95.5% with SK-MEL-5 melanoma; 80.1% in the experiment on UACC-62 melanoma; 79% in the experiment on LOX IMVI melanoma. The growth was 99.8% in the experiment with SK-MEL-28 melanoma and 95.3% in the experiment with SK-MEL-2 melanoma.
Take `Cc1ccc(C(=O)N2C/C(=C/c3ccc(F)cc3)C(=O)/C(=C/c3ccc(F)cc3)C2)cc1`: the growth in the experiment with K-562 leukemia is 44.2%; with MALME-3M melanoma, 98.5%; with MDA-MB-231 breast, 83.4%; in the experiment with RXF 393 renal it was 90.4%; in the experiment on SF-268 CNS, 85.2%; with SF-295 CNS it was 92.5%. The growth in the experiment with SF-539 CNS is 93.2%; in the experiment on UACC-257 melanoma, 94.4%; in the experiment on M14 melanoma, 84.8%; in the experiment with HCT-15 colon it was 95.1%; with HT29 colon it was 74.1%; with SNB-75 CNS it was 59.7%. For the same compound, the growth in the experiment with SNB-19 CNS is 97.8%; with U251 CNS it was 88.9%; with PC-3 prostate, 85.2%; with SK-MEL-5 melanoma, 94.6%; in the experiment on UACC-62 melanoma, 86.3%; in the experiment on LOX IMVI melanoma, 54.5%. For the same compound, in the experiment with SK-MEL-2 melanoma, the growth was 84%.
`C=C(NC(=O)C(=C)NC(=O)c1csc(C2=NC3c4csc(n4)C4NC(=O)c5csc(n5)C(C(C)(O)C(C)O)NC(=O)C5CSC(=N5)/C(=C/C)NC(=O)C(C(C)O)NC(=O)c5csc(n5)C3(CC2)NC(=O)C(C)NC(=O)C(=C)NC(=O)C(=C)NC(=O)C(C(C)C)NC2C=Cc3c(C(C)O)cc(nc3C2O)C(=O)OC4C)n1)C(N)=O` (centres undefined): the growth was -11.3% (active) in the experiment with K-562 leukemia; -64.6% (active) in the experiment with MALME-3M melanoma; 29.7% in the experiment with MDA-MB-231 breast; 16.9% in the experiment on RXF 393 renal; 21.5% with SF-268 CNS; 26.6% in the experiment with SF-295 CNS. In addition, the growth was -22.5% (active) with SF-539 CNS; 24.2% with UACC-257 melanoma; -29.5% (active) in the experiment with M14 melanoma; -23.7% (active) with HCT-15 colon; -2.13% (active) in the experiment with HT29 colon; -10.9% (active) with SNB-75 CNS. Moreover, the growth with SNB-19 CNS is 16.8%; with U251 CNS it was -46% (active); in the experiment on PC-3 prostate, 9.64% (active); with SK-MEL-5 melanoma it was -56.2% (active); in the experiment with UACC-62 melanoma, 5.94% (active); in the experiment with LOX IMVI melanoma it was -52.7% (active). The growth in the experiment on SK-MEL-2 melanoma was -17.7% (active).
On to `Cc1ccc(NC(=O)Nc2cccnc2)cc1NC(=O)Nc1cccnc1`, for which the growth in the experiment on K-562 leukemia is 57.4%; with MALME-3M melanoma, 102%; with MDA-MB-231 breast, 92.8%; in the experiment with RXF 393 renal, 82.7%; in the experiment on SF-268 CNS, 96.8%; with SF-295 CNS, 77.9%. Also, the growth is 87.5% with SF-539 CNS; 10.9% with UACC-257 melanoma; 91.6% in the experiment on M14 melanoma; 84% in the experiment with HCT-15 colon; 89.6% with HT29 colon; 95.9% in the experiment on SNB-75 CNS. The growth in the experiment with SNB-19 CNS is 94%; in the experiment on U251 CNS, 79%; with PC-3 prostate it was 43.4%; in the experiment on SK-MEL-5 melanoma, 64.3%; with UACC-62 melanoma, 75.7%; with LOX IMVI melanoma, 96.6%. Besides, the growth in the experiment with SK-MEL-2 melanoma is 83%.
Consider `C/C(=N\Nc1nc2ccccc2s1)c1ccncn1`, for which the growth was 0.401% (active) in the experiment on K-562 leukemia; 43.2% with MALME-3M melanoma; 31.3% with MDA-MB-231 breast; 9.64% (active) in the experiment on RXF 393 renal; 45.5% in the experiment with SF-268 CNS; 39.3% in the experiment on SF-295 CNS. Besides, the growth was 40.8% in the experiment with SF-539 CNS; 55.6% with UACC-257 melanoma; 34.9% with M14 melanoma; 18.6% in the experiment on HCT-15 colon; 25.1% in the experiment with HT29 colon; 61.8% in the experiment on SNB-75 CNS. The growth is 51.1% in the experiment on SNB-19 CNS; 33.6% in the experiment with U251 CNS; 27.3% with PC-3 prostate; 31.4% in the experiment with SK-MEL-5 melanoma; 41.7% in the experiment with UACC-62 melanoma; 31.5% in the experiment with LOX IMVI melanoma. For the same compound, the growth in the experiment on SK-MEL-2 melanoma was 63%.
For the compound `COc1cc(OC)cc(-c2cncn2-c2ccc(-c3nc4cc(OC)cc(OC)c4s3)cc2)c1`, the growth with K-562 leukemia is 19.2%; in the experiment with MALME-3M melanoma, 48%; with MDA-MB-231 breast, 66.5%; with RXF 393 renal, 58.1%; with SF-268 CNS it was 68.5%; in the experiment on SF-295 CNS it was -22% (active). Besides, the growth with SF-539 CNS is 62.6%; in the experiment with UACC-257 melanoma, 82.4%; in the experiment on M14 melanoma it was 38.8%; in the experiment with HCT-15 colon, 48.4%; in the experiment on HT29 colon, 36.4%; in the experiment on SNB-75 CNS, 60.9%. The growth in the experiment with SNB-19 CNS is 63.6%; in the experiment with U251 CNS, 40.8%; in the experiment with PC-3 prostate, 34.1%; in the experiment on SK-MEL-5 melanoma it was 39.5%; in the experiment on LOX IMVI melanoma, 51.4%; with SK-MEL-28 melanoma, 82.7%. In addition, the growth in the experiment with SK-MEL-2 melanoma is 81.1%.
With `Cc1cc(C)c(NC(=O)c2sc3nc4c(cc3c2N)C(=O)CCC4)c(C)c1`, the growth in the experiment on K-562 leukemia was 19.8%; with MALME-3M melanoma it was 42.1%; in the experiment with MDA-MB-231 breast it was 35.7%; in the experiment on RXF 393 renal, -6.66% (active); in the experiment on SF-268 CNS, 38.6%; with SF-295 CNS, -11.3% (active). Moreover, the growth in the experiment on SF-539 CNS is -6.5% (active); in the experiment on UACC-257 melanoma, 48.7%; in the experiment on M14 melanoma, 16.4%; with HCT-15 colon, 31.8%; in the experiment with HT29 colon it was 0.48% (active); in the experiment on SNB-75 CNS, 0% (active). In addition, the growth in the experiment on SNB-19 CNS was 40.2%; in the experiment on U251 CNS, 21.1%; with PC-3 prostate, 23.5%; with SK-MEL-5 melanoma, 11.3%; in the experiment with UACC-62 melanoma it was 23.2%; in the experiment on LOX IMVI melanoma it was 50.6%. In addition, the growth in the experiment on SK-MEL-2 melanoma is 36.1%.
